Source: PubChem (several laboratories)
An excerpt weighted towards active compounds, which were near 4.7% of everything screened.
HSF1 inhib: HSF1 inhibition | NIH3T3-HGL HSE-luciferase, MG132-induced, luminescence 8 h; hits give low values | 300,000 tested, 0.77% active | activity change, negative = inhibition, % at 7.5 µM (by protocol) | AID 2098;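 active = more than half of replicate wells show activity change below -50%, luminescence cut by over half; inconclusive = some wells, but at most half, below -50%; inactive = no replicate well below -50%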;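 also: luciferase reports HSF-1 transcriptional activity via heat shock element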
HSF1 activator: increases HSF-1 driven luciferase reporter signal. NIH3T3-HGL HSF-1 luciferase reporter, MG132, 8 h; 100% = twice DMSO control signal. activation, % at 9 µM. 300,000 tested, 1.7% active;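 active = mean replicate activation of at least 50% with a set share of replicates each reaching 50%; inconclusive = only one of those two conditions met; inactive = mean below 50% and too few replicates reaching it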
TWEAK-Fn14 inh: blocks TWEAK-Fn14 interaction in a reporter cell assay; TWEAK-stimulated Fn14 reporter cells, luciferase luminescence, 8 h; inhibition, % at 10 µM; 360,000 tested, 2% active; AID 1159606; in the data active = inhibition above about 50%
HSP90 inh: inhibitors of HSP90 luciferase refolding in rabbit reticulocyte lysate; luciferase refolding luminescence, 3 h; inhibition, % at 5.6 µM; 290,000 tested, 0.91% active; AID 1789;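 active = inhibition above the screen-wide mean plus 3 SD, computed separately per campaign, cut at about 16% in these data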;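 also: inhibitors lower the luminescence because luciferase stays unfolded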
EBV LMP1 NFkB: Epstein-Barr LMP1 NF-kappaB reporter inhibition | LMP1-induced NF-kappaB luciferase reporter cells, luminescence | 350,000 tested, 0.69% active | inhibition, % at 12.5 µM | AID 504558; in the data active = inhibition above about 41%; inconclusive = no clear call, values can overlap the other calls
TROY NFkB inh: inhibitors of TROY-dependent NF-kB signaling. 360,000 tested, 0.98% active. Q293 LMP1-TROYcd NF-kB luciferase reporter, 4 h. inhibition, % at 10 µM;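 active = compounds whose plate-normalised and pattern-corrected inhibition of the luciferase reporter signal at the single screening dose is 50% or more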
Each line names hits and unclear results; the compound was inactive in the other large screens.

COC(=O)C[C@@H]1C[C@H]2c3cc(N(C)C)ccc3O[C@H]2[C@H](CO)O1	none (no result: HSF1 inhib, HSF1 activator, HSP90 inh)
COc1ccc(CNC(=S)Nc2ccc(F)c(Cl)c2)cc1	HSF1 activator 73
Cc1cc2c(=O)oc(-c3ccc(F)cc3)nc2s1	TWEAK-Fn14 inh 53
COc1ccc2nc(S(=O)Cc3ncc(C)c(OC)c3C)[nH]c2c1 (stereo not given)	EBV LMP1 NFkB 84
O=C(COC(=O)c1ccc(-c2nnc(-c3ccccc3)o2)cc1)c1ccccc1	HSF1 activator 51
COc1cccc(CN2CCC2(C)C(=O)Nc2ccc(Cl)c(Cl)c2)c1F (stereo not given)	none (no result: HSF1 inhib, HSF1 activator, HSP90 inh, EBV LMP1 NFkB)
COc1ccc(OCC(=O)Nc2ccc3c(c2)nc(CCn2ccccc2=O)n3C)cc1	HSF1 activator 52.5
COc1ccc(S(=O)(=O)NC(=O)C2(C)CCN2C(=O)Cc2cc(F)ccc2F)cc1 (stereo not given)	none (no result: HSF1 inhib, HSF1 activator, HSP90 inh, EBV LMP1 NFkB)
CC(C)Nc1nnc(SCC(=O)Nc2ccc3c(c2)C(=O)c2ccccc2C3=O)s1	TWEAK-Fn14 inh 59
Cc1ccc(/C=N/N2C(=O)c3ccccc3NC2c2ccc(C)cc2)cc1 (stereo not given)	HSF1 activator 55
CCn1c(C)nc2cc(C(=O)NNC(=S)Nc3ccccc3Cl)ccc21	none
CC(=O)Nc1cccc(-c2ccnc3c2CC(C(=O)NCCC(F)(F)F)O3)c1 (stereo not given)	none (no result: HSF1 inhib, HSF1 activator, HSP90 inh, EBV LMP1 NFkB)
O=S1(=O)CC(N2CCCC2)CN1Cc1cn(Cc2cccc(C(F)(F)F)c2)nn1 (stereo not given)	none (no result: HSF1 inhib, HSF1 activator, HSP90 inh, EBV LMP1 NFkB)
Cc1cccc(NC(=O)CNC(=O)Cn2ncc(Cl)c(Cl)c2=O)c1C	TWEAK-Fn14 inh 100 (no result: HSF1 inhib, HSF1 activator, HSP90 inh)
CCN(CC)CCn1nc2c3c(cccc3c1=O)-c1ccccc1-2	HSF1 activator 173
CCCCC(=O)N(C)c1c(CC)nc2c(OCc3cc(Cl)cc(Cl)c3)cccn12	none (no result: HSF1 inhib, HSF1 activator, HSP90 inh, EBV LMP1 NFkB)
CCCc1cc(=O)oc2c3c(cc(OCC(=O)N[C@@H](CSC)C(=O)O)c12)OC(C)(C)CC3	none
COc1ccc(C(=O)Cn2c(NCCCO)nc3ccccc32)cc1	none (no result: HSF1 inhib, HSF1 activator, HSP90 inh)
CCn1nccc1C(=O)Nc1ccc(Cl)cc1Cl	TWEAK-Fn14 inh 55
CCc1ccc2[nH]c(=O)c(CN(CCN(C)C)C(=O)Nc3ccccc3OC)cc2c1	none
CSc1nnc(NC(=O)c2nc(S(=O)(=O)Cc3ccccc3)ncc2Cl)s1	TWEAK-Fn14 inh 98
COc1ccc(/C=C2\SC(=O)N(CCNC(=O)Cn3[nH]c(=O)c4ccccc4c3=O)C2=O)cc1	TWEAK-Fn14 inh 51 (no result: HSF1 inhib, HSF1 activator, HSP90 inh)
CCCS(=O)(=O)NC(=O)C1(C)CCCN(C(=O)c2nc3ccccc3s2)C1 (stereo not given)	none (no result: HSF1 inhib, HSF1 activator, HSP90 inh, EBV LMP1 NFkB)
C[C@H](NC(=O)c1ncn2c1C(=O)NC[C@H]2C)c1ccccc1	none (no result: HSF1 inhib, HSF1 activator, HSP90 inh)
CC(C)Sc1nc(-c2cccs2)nc2cc(Cl)ccc12	none (no result: HSF1 inhib, HSF1 activator, HSP90 inh, EBV LMP1 NFkB)
N#C/C(=C\c1ccc(C(=O)O)cc1)c1ccccn1	none
O=C(CSc1nnc(NC2CCCCC2)s1)Nc1ccc2c(c1)C(=O)c1ccccc1C2=O	none
COc1ccc2[nH]c(=O)c(CN(C3CCCCC3)C(c3nnnn3Cc3ccco3)C(C)C)cc2c1 (stereo not given)	HSF1 activator 119
Cc1ccc(Cc2c(-c3ccco3)nc3c4ccccc4ccn23)cc1	TWEAK-Fn14 inh 81 (no result: HSF1 inhib, HSF1 activator, HSP90 inh, EBV LMP1 NFkB)
Cc1ccc(N(Cc2cc3ccccc3[nH]c2=O)C(=O)c2ccco2)c(C)c1	EBV LMP1 NFkB 40
COc1ccccc1/C=C/C=C1N=C(/C=C/c2ccc(Cl)cc2)OC/1=O	none
COC(=O)[C@]12CCCCC=C1N(CCC1=CCCCC1)C(=O)[C@H](CC(=O)NCCCCc1ccccc1)C2	none (no result: HSF1 inhib, HSF1 activator, HSP90 inh, EBV LMP1 NFkB)
CN(CCC#N)c1ccc(/C=C(\C#N)c2ccccn2)cc1	TWEAK-Fn14 inh 52
Cc1c(C(=O)NCCc2ccccc2)oc2ccccc12	HSF1 activator 62
CC(C)CNc1nc(NC(C)(C)C)nc(Oc2ccc(=O)[nH]n2)n1	none
C/C(=N\NC(=O)COc1ccccc1-c1ccccc1)c1ccccn1	EBV LMP1 NFkB 41
COc1ccc(NC(=O)Nc2ccc3c(c2)C(=O)N([C@H](C)CO)C[C@@H](C)[C@@H](CN(C)C(=O)C2CCCCC2)OCCCC[C@H](C)O3)cc1	none (no result: HSF1 inhib, HSF1 activator, HSP90 inh)
CCOc1ccc(C(=O)N2CCCC2)cc1	none
CCCCCCCCCCCCCCCC[n+]1cccc2ccccc21	TWEAK-Fn14 inh 72, TROY NFkB inh 54 (no result: HSF1 inhib, HSF1 activator)
CC1=C(C(=O)N2CCCCCC2)CC(CC(=O)NC2CCCCC2)C(=O)N1CCC1=CCCCC1 (stereo not given)	none (no result: HSF1 inhib, HSF1 activator, HSP90 inh, EBV LMP1 NFkB)
Cc1ccc2cc(CN(Cc3ccco3)C(=O)NCc3ccccc3)c(=O)[nH]c2c1C	TROY NFkB inh 50
O=C1OCCC1Sc1nnc(-c2ccc(Br)cc2)o1 (stereo not given)	TWEAK-Fn14 inh 59
CC(=O)C1=C(C)OC2(O)c3ccccc3C(=O)C12O (stereo not given)	HSF1 activator 59 (no result: EBV LMP1 NFkB)
O=C(c1cccc(NS(=O)(=O)c2ccc(F)c(F)c2)c1)N1CCN(C(c2ccccc2)c2ccccc2)CC1	TWEAK-Fn14 inh 57
O=c1[nH]c(Nc2nc3ccccc3o2)nc2c1CCCC2	TWEAK-Fn14 inh 98, EBV LMP1 NFkB 75, TROY NFkB inh 76
CCCOc1ccc(/C=N/Nc2ccccc2[N+](=O)[O-])c(OCCC)c1	TWEAK-Fn14 inh 56
COc1ccc(C2Nc3cccc4cccc(c34)N2)cc1	none
Cc1cccc(NC(=O)NNC(=O)c2cc(-c3ccccc3Cl)nc3ccccc23)c1	none
CN(C)CCCN(C(=O)c1ccc(C(=O)c2ccccc2)cc1)c1nc2c(F)cccc2s1	none
C[C@@H]1CN([C@@H](C)CO)C(=O)c2cc(Br)cnc2O[C@@H]1CN(C)S(=O)(=O)c1ccc(F)cc1	none (no result: HSF1 inhib, HSF1 activator, HSP90 inh)
COC1=CC(=O)c2ccccc2C1=O	none (no result: HSF1 inhib, HSF1 activator, HSP90 inh)
O=C(N/N=C/C(Br)=C/c1ccccc1)c1ccc([N+](=O)[O-])cc1	HSF1 activator 59
CCC(C(=O)OCC(=O)C1(O)CCC2C3CCC4=CC(=O)CCC4(C)C3C(O)CC21C)C(C)C (stereo not given)	none (no result: HSF1 inhib, HSF1 activator, HSP90 inh)
COc1ccc2oc(C(=O)NCCc3ccccc3)c(C)c2c1	TWEAK-Fn14 inh 82, EBV LMP1 NFkB 54, TROY NFkB inh 70 (no result: HSP90 inh)
CCn1c(SCC(=O)Nc2nc(-c3ccc(C)cc3)cs2)nnc1-c1ccccc1O	TROY NFkB inh 50
CCOc1ccc(/C=N/NC(=O)c2ccc(Cn3cc([N+](=O)[O-])cn3)o2)cc1	HSF1 inhib -55
O=C(CCNC(=O)c1ccc([N+](=O)[O-])cc1)NCCC1=CCCCC1	none (no result: HSP90 inh)
CC(C)(C)OC(=O)N1CCc2onc(-c3ccccc3F)c2C1=O	none (no result: HSF1 inhib, HSF1 activator, HSP90 inh)
COc1ccc(S(=O)(=O)NC(=O)C2(C)CCN2C(=O)c2c(C)noc2C)cc1 (stereo not given)	none (no result: HSF1 inhib, HSF1 activator, HSP90 inh, EBV LMP1 NFkB)
CCN(C)C1CN(Cc2cn(Cc3ccc(F)cc3)nn2)S(=O)(=O)C1 (stereo not given)	none (no result: HSF1 inhib, HSF1 activator, HSP90 inh, EBV LMP1 NFkB)
Cc1ccc(S(=O)(=O)NC(=O)C2(C)CCN2C(=O)C2(c3ccc(Cl)cc3)CCC2)nc1 (stereo not given)	none (no result: HSF1 inhib, HSF1 activator, HSP90 inh, EBV LMP1 NFkB)
CCCCN(C)C(=O)CCC(=O)NNc1nc2ccccc2c2nc(C)nn12	TWEAK-Fn14 inh 76
N#Cc1nc(-c2ccco2)oc1N1CCN(Cc2ccccc2)CC1	HSF1 inhib -80 (no result: TROY NFkB inh)
